Test results reported in the supplement of paper PMC10849652.
The full data set covers some 8,800 targets. This sample favours those with a hit. About 0.5% of all pairs of compound and target were hits.

What was measured:
Experiment in all cases: log2 fold change, soluble protein after heating vs DMSO (PISA); higher = thermal stabilisation; K562 lysate, 10 uM; active = over 0.2 and 3.5 SD of the protein, either way, in both replicates (recomputed)
nilotinib = compound: Cc1cn(-c2cc(NC(=O)c3ccc(C)c(Nc4nccc(-c5cccnc5)n4)c3)cc(C(F)(F)F)c2)cn1 [nilotinib]
Method in brief: (§1)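 Pellets of K562 cells were dounce-homogenised in PBS pH 7.4 with 1 mM MgCl2, and the crude extract was held at 1 mg/mL protein for a 30 min treatment with 10 μM compound. Aliquots were heated for 3 min over 48°C-58°C and pooled before NP-40 was added to 0.5% at 4°C. The supernatant from 21,000xg for 90 min was quantified by TMTpro 16plex LC-MS/MS with channel sums equalised. Values are reported from duplicates as log-two fold change in thermal stability relative to solvent controls.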

[1] = compound: Cc1nc(Nc2n[nH]c3c2CN(C(=O)N[C@H](CN(C)C)c2ccccc2)C3(C)C)c2sccc2n1
Method in brief: as §1

dasatinib = compound: Cc1nc(Nc2ncc(C(=O)Nc3c(C)cccc3Cl)s2)cc(N2CCN(CCO)CC2)n1 [dasatinib]
Method in brief: as §1

[2] = compound: Cc1ncc(-c2ccnc(Nc3ccc(S(C)(=O)=O)cc3)n2)n1C(C)C
Method in brief: as §1

[3] = compound: Cn1cc(-c2ccc3c(c2)CCN3C(=O)Cc2cccc(C(F)(F)F)c2)c2c(N)ncnc21
Method in brief: as §1

quisinostat = compound: Cn1cc(CNCC2CCN(c3ncc(C(=O)NO)cn3)CC2)c2ccccc21 [quisinostat]
Method in brief: as §1

tipifarnib = compound: Cn1cncc1[C@@](N)(c1ccc(Cl)cc1)c1ccc2c(c1)c(-c1cccc(Cl)c1)cc(=O)n2C [tipifarnib]
Method in brief: as §1

[4] = compound: NC(=O)Nc1cc(-c2cccc(F)c2)sc1C(=O)N[C@H]1CCCNC1
Method in brief: as §1

[5] = compound: NC(=O)c1cnc(N[C@@H]2CCCC[C@@H]2N)nc1Nc1cccc(-n2nccn2)c1
Method in brief: as §1

[6] = compound: NC1(c2ccc(-c3nc4ccn5c(=O)[nH]nc5c4cc3-c3ccccc3)cc2)CCC1
Method in brief: as §1

[7] = compound: NCC(=O)Nc1ccc(-n2nc(C(F)(F)F)cc2-c2ccc3c(ccc4ccccc43)c2)cc1
Method in brief: as §1

vorinostat = compound: O=C(CCCCCCC(=O)Nc1ccccc1)NO [vorinostat]
Method in brief: as §1

silmitasertib = compound: O=C(O)c1ccc2c(c1)nc(Nc1cccc(Cl)c1)c1ccncc12 [silmitasertib]
Method in brief: as §1

[8] = compound: O=C1NC(=O)C(c2cnc3ccccn23)=C1c1cn2c3c(cc(F)cc13)CN(C(=O)N1CCCCC1)CC2
Method in brief: as §1

entospletinib = compound: c1cn2cc(-c3ccc4cn[nH]c4c3)nc(Nc3ccc(N4CCOCC4)cc3)c2n1 [entospletinib]
Method in brief: as §1

Measured: log2 fold change

SKA3 (UniProt Q8IX90)
inactive: nilotinib -0.046 | [1] -0.018 | dasatinib -0.028 | [2] 0.023 | [3] 0.002 | quisinostat -0.093 | tipifarnib -0.02 | [4] 0.044 | [5] 0.034 | [6] -0.004 | [7] -0.007 | silmitasertib 0 | [8] -0.022 | entospletinib 0.006
active: vorinostat -0.247

SSB (UniProt E7ERC4)
inactive: nilotinib -0.059 | [1] 0.165 | dasatinib 0.007 | [2] 0.198 | [3] -0.078 | quisinostat -0.198 | tipifarnib 0.171 | [4] 0.152 | [5] -0.108 | [6] -0.128 | [7] -0.063 | vorinostat 0.012 | silmitasertib 0.105 | [8] -0.11 | entospletinib -0.092

SPATS2 (UniProt Q86XZ4)
inactive: nilotinib -0.069 | [1] 0.042 | dasatinib -0.073 | [2] 0.074 | [3] -0.03 | quisinostat 0.144 | tipifarnib 0.013 | [4] -0.107 | [5] -0.005 | [6] -0.013 | [7] -0.047 | silmitasertib 0.002 | [8] -0.049 | entospletinib 0.176
active: vorinostat -0.507

SLC39A11 (UniProt Q8N1S5)
inactive: nilotinib 0.072 | [1] -0.039 | dasatinib -0.092 | [2] -0.008 | [3] -0.123 | quisinostat 0.127 | tipifarnib 0.068 | [4] 0.045 | [5] 0.026 | [6] 0.099 | [7] -0.076 | vorinostat 0.103 | silmitasertib -0.015 | [8] 0.058 | entospletinib -0.137

STK26 (UniProt Q9P289)
inactive: nilotinib -0.033 | dasatinib 0.102 | [2] 0.044 | [3] 0.029 | quisinostat -0.035 | tipifarnib -0.013 | [4] 0.104 | [5] 0.002 | [6] -0.008 | [7] -0.027 | vorinostat -0.032 | silmitasertib 0.035 | [8] -0.045 | entospletinib -0.026
active: [1] 0.25

SND1 (UniProt Q7KZF4)
UniProt Q7KZF4, sequence (Q7KZF4 whole entry, looked up): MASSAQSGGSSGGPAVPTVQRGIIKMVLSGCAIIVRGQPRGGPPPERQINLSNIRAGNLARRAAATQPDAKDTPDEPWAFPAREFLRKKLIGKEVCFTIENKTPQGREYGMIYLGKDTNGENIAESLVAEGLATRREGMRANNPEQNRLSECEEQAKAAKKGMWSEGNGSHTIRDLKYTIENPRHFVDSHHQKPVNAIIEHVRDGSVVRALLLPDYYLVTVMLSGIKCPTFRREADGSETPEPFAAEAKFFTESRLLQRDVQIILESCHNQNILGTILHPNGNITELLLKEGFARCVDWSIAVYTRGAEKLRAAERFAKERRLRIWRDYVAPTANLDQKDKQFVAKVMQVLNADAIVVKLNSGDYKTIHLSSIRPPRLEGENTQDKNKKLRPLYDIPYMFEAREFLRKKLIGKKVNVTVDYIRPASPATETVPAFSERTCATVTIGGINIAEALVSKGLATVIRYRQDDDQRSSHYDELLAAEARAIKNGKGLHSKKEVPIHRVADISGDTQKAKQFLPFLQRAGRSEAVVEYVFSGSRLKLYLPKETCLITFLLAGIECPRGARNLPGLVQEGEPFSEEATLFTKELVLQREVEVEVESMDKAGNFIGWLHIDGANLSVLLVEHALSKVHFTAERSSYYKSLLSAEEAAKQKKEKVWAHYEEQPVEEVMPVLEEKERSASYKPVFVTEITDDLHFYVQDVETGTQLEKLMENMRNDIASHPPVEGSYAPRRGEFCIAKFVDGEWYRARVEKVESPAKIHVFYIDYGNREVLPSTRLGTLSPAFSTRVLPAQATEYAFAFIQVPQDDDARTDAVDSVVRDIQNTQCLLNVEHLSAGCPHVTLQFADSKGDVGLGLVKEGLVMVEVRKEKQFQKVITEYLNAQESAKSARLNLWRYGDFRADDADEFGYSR
inactive: nilotinib -0.008 | [1] -0.011 | dasatinib -0.028 | [2] -0.024 | [3] 0.038 | quisinostat -0.033 | tipifarnib -0.003 | [4] 0.05 | [5] -0.007 | [6] -0.017 | [7] 0.001 | silmitasertib 0.048 | [8] 0.013 | entospletinib 0.013
active: vorinostat -0.414

SLC25A25 isoform 3 (UniProt Q6KCM7)
inactive: nilotinib 0.027 | [1] -0.015 | dasatinib 0.03 | [2] -0.063 | [3] 0.031 | quisinostat -0.038 | tipifarnib -0.006 | [4] 0.021 | [5] 0.007 | [6] -0.025 | [7] 0.016 | vorinostat 0.054 | silmitasertib 0.02 | [8] -0.036 | entospletinib 0.001

STK36 (UniProt Q9NRP7)
UniProt Q9NRP7, sequence (Q9NRP7 whole entry, looked up): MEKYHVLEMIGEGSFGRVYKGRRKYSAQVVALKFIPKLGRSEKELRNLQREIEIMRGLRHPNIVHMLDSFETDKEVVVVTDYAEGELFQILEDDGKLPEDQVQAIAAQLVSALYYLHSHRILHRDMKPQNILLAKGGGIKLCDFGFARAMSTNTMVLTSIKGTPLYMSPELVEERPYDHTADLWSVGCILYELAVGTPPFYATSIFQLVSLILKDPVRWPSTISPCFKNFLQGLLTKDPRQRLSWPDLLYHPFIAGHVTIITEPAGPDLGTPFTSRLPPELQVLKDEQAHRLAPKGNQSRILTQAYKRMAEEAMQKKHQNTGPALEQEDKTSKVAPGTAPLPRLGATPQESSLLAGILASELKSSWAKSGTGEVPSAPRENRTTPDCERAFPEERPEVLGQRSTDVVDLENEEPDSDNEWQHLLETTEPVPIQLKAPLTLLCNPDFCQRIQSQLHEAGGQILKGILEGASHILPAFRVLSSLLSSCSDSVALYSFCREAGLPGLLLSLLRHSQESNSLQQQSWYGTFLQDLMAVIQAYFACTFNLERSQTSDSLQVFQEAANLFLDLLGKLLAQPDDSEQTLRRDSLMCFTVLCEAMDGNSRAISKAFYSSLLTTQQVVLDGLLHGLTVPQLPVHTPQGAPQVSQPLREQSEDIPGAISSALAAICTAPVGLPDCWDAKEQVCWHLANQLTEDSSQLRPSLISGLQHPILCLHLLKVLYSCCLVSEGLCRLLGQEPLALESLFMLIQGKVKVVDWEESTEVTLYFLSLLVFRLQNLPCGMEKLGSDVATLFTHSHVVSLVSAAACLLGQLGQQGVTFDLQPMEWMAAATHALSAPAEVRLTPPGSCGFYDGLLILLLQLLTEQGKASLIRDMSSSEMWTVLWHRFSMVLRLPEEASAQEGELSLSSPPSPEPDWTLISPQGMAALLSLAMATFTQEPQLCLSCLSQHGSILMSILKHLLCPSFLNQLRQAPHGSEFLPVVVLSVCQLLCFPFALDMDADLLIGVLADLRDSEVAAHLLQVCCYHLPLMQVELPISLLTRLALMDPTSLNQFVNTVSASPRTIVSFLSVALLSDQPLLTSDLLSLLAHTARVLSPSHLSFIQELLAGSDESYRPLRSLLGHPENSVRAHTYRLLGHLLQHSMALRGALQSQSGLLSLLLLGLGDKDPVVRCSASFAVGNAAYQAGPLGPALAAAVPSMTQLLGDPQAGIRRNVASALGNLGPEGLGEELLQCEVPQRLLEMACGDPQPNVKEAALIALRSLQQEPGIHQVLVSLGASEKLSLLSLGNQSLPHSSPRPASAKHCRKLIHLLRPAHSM
inactive: nilotinib 0.081 | [1] -0.179 | dasatinib -0.142 | [2] -0.02 | [3] -0.113 | tipifarnib -0.059 | [4] 0.059 | [5] 0.117 | [6] -0.265 | [7] 0.283 | vorinostat 0.143 | silmitasertib -0.032 | [8] 0.101 | entospletinib -0.031
active: quisinostat -1.31

SRPK1 (UniProt Q96SB4)
UniProt Q96SB4, sequence (Q96SB4 whole entry, looked up): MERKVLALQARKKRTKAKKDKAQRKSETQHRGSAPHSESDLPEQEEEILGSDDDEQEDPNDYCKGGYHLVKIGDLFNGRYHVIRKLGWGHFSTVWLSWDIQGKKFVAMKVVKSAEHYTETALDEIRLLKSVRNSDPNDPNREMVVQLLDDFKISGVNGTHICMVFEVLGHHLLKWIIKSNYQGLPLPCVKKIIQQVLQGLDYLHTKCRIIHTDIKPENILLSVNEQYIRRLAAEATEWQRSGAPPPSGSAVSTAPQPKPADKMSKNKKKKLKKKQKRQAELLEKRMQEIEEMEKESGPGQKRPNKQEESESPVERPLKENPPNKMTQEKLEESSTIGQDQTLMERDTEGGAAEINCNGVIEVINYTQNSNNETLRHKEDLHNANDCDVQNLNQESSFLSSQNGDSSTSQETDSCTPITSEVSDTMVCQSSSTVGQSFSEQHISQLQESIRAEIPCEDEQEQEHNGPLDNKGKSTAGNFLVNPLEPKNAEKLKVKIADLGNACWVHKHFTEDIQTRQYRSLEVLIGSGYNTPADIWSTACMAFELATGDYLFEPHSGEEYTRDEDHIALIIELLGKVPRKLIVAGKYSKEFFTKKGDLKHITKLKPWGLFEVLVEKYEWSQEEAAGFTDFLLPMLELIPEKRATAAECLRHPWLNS
inactive: nilotinib -0.002 | [1] 0.069 | dasatinib -0.01 | [2] -0.03 | [3] 0.017 | quisinostat -0.108 | tipifarnib -0.03 | [5] -0.021 | [6] -0.069 | [7] -0.043 | vorinostat -0.172 | silmitasertib 0.119 | [8] 0 | entospletinib 0.012
active: [4] 0.283

STOML2 (UniProt Q9UJZ1)
inactive: nilotinib -0.017 | [1] -0.01 | dasatinib 0.004 | [2] 0.017 | [3] -0.001 | quisinostat 0.035 | tipifarnib 0.005 | [4] 0.018 | [5] 0.002 | [6] -0.003 | [7] 0.03 | vorinostat 0.129 | silmitasertib -0.021 | [8] 0.028 | entospletinib 0.011

TAF6L (UniProt Q9Y6J9)
UniProt Q9Y6J9, sequence (Q9Y6J9 whole entry, looked up): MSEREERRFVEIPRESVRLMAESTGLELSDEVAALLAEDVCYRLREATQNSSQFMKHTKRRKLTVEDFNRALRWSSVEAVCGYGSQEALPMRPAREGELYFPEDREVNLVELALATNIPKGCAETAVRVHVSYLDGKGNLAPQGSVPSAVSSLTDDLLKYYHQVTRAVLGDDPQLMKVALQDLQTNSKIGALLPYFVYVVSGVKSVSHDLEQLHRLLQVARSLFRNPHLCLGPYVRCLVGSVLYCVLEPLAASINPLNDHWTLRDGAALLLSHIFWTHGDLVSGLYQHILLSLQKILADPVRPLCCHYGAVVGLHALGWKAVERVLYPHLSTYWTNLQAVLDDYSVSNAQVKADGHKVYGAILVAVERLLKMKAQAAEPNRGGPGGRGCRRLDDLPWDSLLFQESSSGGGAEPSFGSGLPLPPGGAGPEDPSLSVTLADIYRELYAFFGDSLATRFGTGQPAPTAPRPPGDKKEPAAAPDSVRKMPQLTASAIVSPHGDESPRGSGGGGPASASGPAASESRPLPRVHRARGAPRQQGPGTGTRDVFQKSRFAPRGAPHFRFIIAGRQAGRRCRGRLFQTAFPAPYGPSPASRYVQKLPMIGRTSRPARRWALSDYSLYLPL
inactive: nilotinib -0.023 | [1] 0.012 | dasatinib -0.118 | [2] 0.021 | [3] 0.056 | quisinostat 0.018 | tipifarnib -0.032 | [4] 0.094 | [5] 0.028 | [6] 0.034 | [7] -0.022 | vorinostat -0.086 | silmitasertib 0.013 | [8] -0.033 | entospletinib -0.08

SMN1 (UniProt Q16637)
UniProt Q16637, sequence (Q16637 whole entry, looked up): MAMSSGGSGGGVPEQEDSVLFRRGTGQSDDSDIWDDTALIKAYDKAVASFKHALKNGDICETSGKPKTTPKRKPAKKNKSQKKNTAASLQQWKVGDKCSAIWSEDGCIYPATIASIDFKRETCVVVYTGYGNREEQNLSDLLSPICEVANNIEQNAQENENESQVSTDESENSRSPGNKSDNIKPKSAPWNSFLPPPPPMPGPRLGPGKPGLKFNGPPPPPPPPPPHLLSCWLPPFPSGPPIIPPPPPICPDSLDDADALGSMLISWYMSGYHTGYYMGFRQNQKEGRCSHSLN
inactive: nilotinib 0.012 | [1] 0.019 | dasatinib -0.005 | [2] -0.023 | [3] 0.05 | quisinostat -0.146 | tipifarnib 0 | [4] -0.001 | [5] 0.047 | [6] 0 | [7] -0.014 | silmitasertib 0.035 | [8] 0.052 | entospletinib -0.024
active: vorinostat -0.278

SKP2 (UniProt Q13309)
inactive: nilotinib 0.047 | [1] -0.044 | dasatinib -0.004 | [2] 0.003 | [3] 0.045 | quisinostat -0.193 | tipifarnib -0.035 | [4] 0.295 | [5] -0.015 | [6] -0.044 | [7] -0.07 | vorinostat -0.203 | silmitasertib 0.012 | [8] 0.009 | entospletinib -0.103

SNRPD2 (UniProt P62316)
inactive: nilotinib 0.014 | [1] 0.015 | dasatinib 0.024 | [2] 0.015 | [3] -0.02 | quisinostat 0.007 | tipifarnib 0.014 | [4] -0.027 | [5] 0 | [6] -0.002 | [7] 0 | vorinostat 0.147 | silmitasertib -0.021 | [8] 0.015 | entospletinib 0.001

STMN3 (UniProt Q9NZ72)
inactive: nilotinib -0.068 | [1] 0.218 | dasatinib 0.035 | [2] -0.041 | [3] -0.032 | quisinostat 0.006 | tipifarnib 0.176 | [4] -0.022 | [5] -0.006 | [6] 0.052 | [7] -0.028 | vorinostat 0.065 | silmitasertib -0.033 | [8] -0.004 | entospletinib 0.07

SMC1B isoform 3 (UniProt Q8NDV3)
UniProt Q8NDV3, sequence (Q8NDV3 whole entry, looked up): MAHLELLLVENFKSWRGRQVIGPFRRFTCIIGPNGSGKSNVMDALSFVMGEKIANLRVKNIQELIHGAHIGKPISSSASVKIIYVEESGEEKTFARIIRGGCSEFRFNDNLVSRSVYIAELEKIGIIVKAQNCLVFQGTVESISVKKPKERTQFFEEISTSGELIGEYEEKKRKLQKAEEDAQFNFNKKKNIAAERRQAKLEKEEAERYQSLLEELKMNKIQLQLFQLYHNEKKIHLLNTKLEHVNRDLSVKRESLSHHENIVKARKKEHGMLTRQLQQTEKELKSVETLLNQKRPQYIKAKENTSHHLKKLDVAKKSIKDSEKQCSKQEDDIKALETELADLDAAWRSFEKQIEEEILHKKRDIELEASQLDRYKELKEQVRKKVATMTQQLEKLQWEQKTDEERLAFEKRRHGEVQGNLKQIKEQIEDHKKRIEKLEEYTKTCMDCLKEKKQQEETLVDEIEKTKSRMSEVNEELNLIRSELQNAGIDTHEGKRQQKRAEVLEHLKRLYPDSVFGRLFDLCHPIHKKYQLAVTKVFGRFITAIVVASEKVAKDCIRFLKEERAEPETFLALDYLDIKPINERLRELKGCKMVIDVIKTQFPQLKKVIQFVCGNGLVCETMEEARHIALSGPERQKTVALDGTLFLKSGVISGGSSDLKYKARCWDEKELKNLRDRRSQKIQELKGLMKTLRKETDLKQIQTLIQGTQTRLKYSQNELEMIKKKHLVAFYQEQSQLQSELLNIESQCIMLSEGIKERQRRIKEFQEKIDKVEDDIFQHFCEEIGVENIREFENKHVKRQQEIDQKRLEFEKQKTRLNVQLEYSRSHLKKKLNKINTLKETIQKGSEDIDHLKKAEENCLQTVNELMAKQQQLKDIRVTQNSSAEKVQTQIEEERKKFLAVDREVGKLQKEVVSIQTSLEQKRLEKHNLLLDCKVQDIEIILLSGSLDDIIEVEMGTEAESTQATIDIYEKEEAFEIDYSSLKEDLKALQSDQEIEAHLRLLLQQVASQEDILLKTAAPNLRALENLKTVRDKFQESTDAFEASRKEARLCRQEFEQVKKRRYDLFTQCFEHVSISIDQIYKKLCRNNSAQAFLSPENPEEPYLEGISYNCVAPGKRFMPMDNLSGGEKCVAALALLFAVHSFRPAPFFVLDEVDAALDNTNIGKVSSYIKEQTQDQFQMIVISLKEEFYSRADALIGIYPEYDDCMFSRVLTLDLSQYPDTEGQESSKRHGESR
inactive: nilotinib 0.022 | [1] -0.041 | dasatinib -0.004 | [2] 0.023 | [3] 0.016 | quisinostat 0.004 | tipifarnib 0.008 | [4] -0.014 | [5] -0.005 | [6] -0.055 | [7] -0.063 | vorinostat 0.068 | silmitasertib -0.011 | [8] 0.026 | entospletinib 0.004

SH3BP5L (UniProt Q7L8J4)
inactive: nilotinib -0.056 | [1] 0.037 | dasatinib -0.023 | [2] 0.04 | [3] -0.025 | quisinostat 0.007 | tipifarnib -0.01 | [4] 0.007 | [5] 0.013 | [6] -0.033 | [7] -0.003 | vorinostat -0.025 | silmitasertib -0.068 | [8] 0.051 | entospletinib 0.009

SKA1 (UniProt Q96BD8)
active: vorinostat -0.586
inactive: nilotinib -0.095 | [1] 0.052 | dasatinib -0.034 | [2] 0.023 | [3] -0.032 | quisinostat -0.104 | tipifarnib 0.039 | [4] 0.038 | [5] -0.042 | [6] 0.014 | [7] 0.057 | silmitasertib -0.036 | [8] -0.07 | entospletinib -0.021

SNRPD3 (UniProt P62318)
inactive: nilotinib 0.028 | [1] -0.006 | dasatinib 0.016 | [2] -0.034 | [3] 0.009 | quisinostat -0.002 | tipifarnib -0.002 | [4] 0.029 | [5] 0.004 | [6] 0.001 | [7] -0.011 | vorinostat 0.12 | silmitasertib -0.023 | [8] 0.008 | entospletinib -0.027

SF3B6 (UniProt Q9Y3B4)
active: vorinostat -0.273
inactive: nilotinib 0.045 | [1] 0.013 | dasatinib -0.036 | [2] -0.028 | [3] -0.038 | quisinostat 0.016 | tipifarnib 0.021 | [4] 0 | [5] -0.054 | [6] -0.03 | [7] 0.018 | silmitasertib 0.026 | [8] 0.007 | entospletinib -0.015

SLC20A1 (UniProt Q8WUM9)
inactive: nilotinib -0.021 | [1] -0.001 | dasatinib -0.023 | [2] -0.03 | [3] 0.007 | quisinostat -0.048 | tipifarnib -0.007 | [4] -0.034 | [5] 0.05 | [6] -0.099 | [7] 0 | vorinostat 0.062 | silmitasertib -0.05 | [8] 0.021 | entospletinib 0.064
